Experimental data from PubChem BioAssay (NCATS).
Inconclusive results are not listed. Calls of active or inactive are those of the source. Calls follow the shape of the dose curve; as a rule, active = well fitted curve in the direction sought with a large enough effect; inconclusive = small, poorly fitted or top-dose-only effect, or another doubt; inactive = no such curve, though single readings can be large; an effect the other way counts as inactive or inconclusive.

Tests used:
[1] = Cellular Toxicity (caspase-3) Mesangial (AID 660); settings: mesangial cells, normalized: DMSO 0%, 100 µM tamoxifen 100%; at 91.7 µM (top of the series);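 also: combined caspase 3 and 7 activity read by Caspase-Glo luminescence; cells exposed to compound for 16 h before the caspase read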
Outline: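 Mesangial cells, 1000/well, 5 h settle at 37 °C; compound 16 h, 37 °C; Caspase-Glo 3/7 reagent 20 min RT; luminescence. Norm.: DMSO = 0%, tamoxifen 100 uM = 100%. AC50, Hill fit.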

[2] = Cellular Toxicity (caspase-3) SK-N-SH (AID 661);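 also: 0% = DMSO basal and 100% = 10 µM staurosporine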
Outline: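 Human neuroblastoma SK-N-SH, 1500 cells/well, 5 hr pre-incubation, then compound 16 hr, 37 °C. Caspase-Glo 3/7 reagent, 1 hr RT, luminescence. Norm. to DMSO/10 uM staurosporine; Hill-fit AC50.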

[3] = Cellular Toxicity (caspase-3) H-4-II-E (AID 663); settings: H-4-II-E rat hepatoma, scaled: DMSO 0%, 100 µM tamoxifen 100%; at 92.2 µM (top of the series);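 also: cells exposed to compound for 16 hr before readout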
Outline: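 Apoptosis induction is scored as increased luminescence from caspase 3/7 substrate cleavage in rat hepatoma H-4-II-E cells exposed to compound for 16 hr. Activity is scaled between DMSO and 100 uM tamoxifen.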

[4] = Cellular Toxicity (caspase-3) Hek293 (AID 664); settings: HEK293 caspase-3 activation, DMSO = 0%, 100 µM tamoxifen = 100%; at 92.2 µM (top of the series);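 also: cells exposed to compound for 16 h at 37 °C before readout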
Outline: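 Cells plated, 5 hr at 37 °C; compounds added; 16 hr at 37 °C; Caspase-Glo 3/7 reagent, 20 min RT; luminescence read. Activation expressed relative to DMSO and 100 uM tamoxifen, AC50 by Hill model.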

[5] = Cellular Toxicity (caspase-3) N2a (AID 665);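 also: compound exposure lasted 16 h at 37 °C before readout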
Outline: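 N2a cells, 1500/well, 5 h settle at 37 °C; cpd 16 h, 37 °C; Caspase-Glo 3/7, 1 h RT; luminescence. Norm: DMSO = 0, 10 uM staurosporine = 100%. AC50, Hill fit.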

[6] = Cellular Toxicity (caspase-3) NIH 3T3 (AID 666);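 also: caspase signal read after 16 h compound exposure; 0% = DMSO basal and 100% = 100 µM tamoxifen stimulation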
Outline: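 Luminescence from aminoluciferin released by caspase-3/7 cleavage of a peptide substrate served as read-out. Mouse fibroblast NIH 3T3 cells were exposed to compounds over a concentration range for 16 hours, and AC50 values came from standard Hill modelling.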

[7] = Cellular Toxicity (caspase-3) Renal Proximal Tubule (AID 667); settings: Potency: caspase-3 activation;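 also: cells exposed to compound for 16 hours at 37 °C before detection; 0% = DMSO basal and 100% = 10 µM staurosporine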
Outline: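 Caspase 3/7 activation measured by luminescent aminoluciferin release in primary rat proximal tubule cells after 16 hr compound exposure at 37 °C. AC50 from Hill-fitted concentration-response, scaled between DMSO and 10 uM staurosporine.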

[8] = target: Cytochrome P450 3A4 (Homo sapiens) (UniProt P08684); experiment: qHTS Assay for Inhibitors and Substrates of Cytochrome P450 3A4 (AID 884); also: % is scaled to controls: 0 for no effect and ±100 for the full control effect; nearly all actives have a fitted effect of over 50% in size
Outline: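 20 nM human CYP3A4 with 25 uM Luciferin-PPXE (at KM) in 200 mM KPO4, preincubated 10 min with compound; NADPH regeneration started a 60 min RT reaction. Luciferin detected by luminescence, normalized to 57 uM ketoconazole as full inhibition.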

[9] = Cell Viability - LYMP2-001 (AID 921);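 also: 0% = DMSO only and full inhibition = tetraoctylammonium bromide control wells; nearly all actives have a fitted effect of over 70% in size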
Outline: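 Cellular ATP loss read by luciferase luminescence after 24 h compound exposure at 37 C in complete medium. LYMP2-001 lymphoblastoid cells, 2500/well; qHTS concentration-response data fitted with Hill equation for AC50.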

[10] = MultiTox-Fluor Cytotoxicity Assay - LYMP1-001 - Dead Cells (AID 946)
Outline: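 AC50 from Hill fit of concentration-response; data normalized to DMSO (basal) and 15 uM tetraoctylammonium bromide (100%). LYMP1-001 lymphoblastoid cells, 2500/well, 16 hr compound at 37 C; dead-cell protease fluorescence, Ex/Em 485/520.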

[11] = MultiTox-Fluor Cytotoxicity Assay - LYMP1-001 - Live Cells (AID 947);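 also: 0% = DMSO only and full inhibition = tetraoctylammonium bromide control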
[12] = Cell Viability - LYMP1-002 - Assay at 16 hr (AID 948);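 also: 0% = DMSO alone and full effect = 92 µM tetraoctylammonium bromide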
Outline: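 ATP luminescence (CellTiter-Glo) was measured after 16 hr compound exposure at 37 C of 2500 lymphoblastoid LYMP1-002 cells per well. Concentration-response curves were fitted with the Hill equation to give AC50.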

[13] = MultiTox-Fluor Cytotoxicity Assay - LYMP1-002 - Live Cells (AID 955); also: % is scaled to controls: 0 for no effect and ±100 for the full control effect
Outline: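 Read-out is live-cell protease activity (cell-permeant GF-AFC substrate, fluorescence Ex/Em=405/510), where a decrease indicates acute toxicity. Human lymphoblastoid cells were treated 16 hours at 37 C in a concentration series, and AC50 values came from standard Hill modelling.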

[14] = MultiTox-Fluor Cytotoxicity Assay - LYMP1-002 - Dead Cells (AID 960); also: nearly all actives have a fitted effect of over 60% in size
Outline: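 LYMP1-002 cells 2500/well; 5 hr 37 C pre-incubation; compound 16 hr 37 C; MultiTox-Fluor reagent 60 min RT; dead-cell fluor Ex/Em 485/520. Norm. to DMSO (0%) vs 15 uM tetraoctylammonium bromide (100%); Hill AC50.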

[15] = MultiTox-Fluor Cytotoxicity Assay - LYMP1-003 - Dead Cells (AID 961); also: nearly all actives have a fitted effect of over 70% in size
Outline: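 Human lymphoblastoid LYMP1-003 cells (2500/well) were treated with compounds for 16 hr at 37 C in complete medium. Dead-cell protease release was read by bis-AAF-R110 fluorescence (Ex/Em 485/520). AC50 came from Hill fits, normalized to DMSO and 15 uM tetraoctylammonium bromide.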

[16] = MultiTox-Fluor Cytotoxicity Assay - LYMP1-003 - Live Cells (AID 962);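 also: cells exposed to compound for 16 hours at 37 °C; 0% = DMSO only and full loss = 92 µM tetraoctylammonium bromide; cytotoxic hits lower the live-cell protease signal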
Outline: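 qHTS, 1536-well; 2500 cells/well LYMP1-003; 5 hr 37 C settle; cpd 16 hr 37 C; MultiTox-Fluor reagent 60 min RT; live-cell protease fluor. 405/510; Hill-fit AC50; tetraoctylammonium bromide pos. ctrl.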

[17] = Cell Viability - LYMP1-003 - Assay at 24 hr (AID 963);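 also: plate controls were DMSO only for no effect and tetraoctylammonium bromide positive control for full effect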
Outline: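 Cells seeded at 2500/well, 5 hr at 37 C; compounds added; 24 hr at 37 C; CellTiter-Glo added, 30 min room temperature; luminescence read. Decrease in ATP taken as cytotoxicity, AC50 from Hill modelling.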

[18] = Cell Viability - LYMP1-003 - Assay at 40 hr (AID 964); also: % is scaled to controls: 0 for no effect and ±100 for the full control effect; nearly all actives have a fitted effect of over 60% in size
Outline: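 Cells were seeded at 2500 per well and incubated 5 hr at 37 C. Compounds were added across a concentration series and left 40 hr at 37 C. CellTiter-Glo was added for 30 min at room temperature before luminescence reading.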

[19] = Cell Viability - LYMP2-003 (AID 965);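 also: cells exposed to compounds for 24 h before reading; 0% = DMSO only and full effect = 92 µM tetraoctylammonium bromide; nearly all actives have a fitted effect of over 50% in size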
Outline: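 CellTiter-Glo luminescence quantified ATP loss after 24 h compound treatment of LYMP2-003 lymphoblastoid cells at 37 C. Titration series were fitted with the standard Hill equation to give AC50.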

[20] = Cell Viability - LYMP2-004 (AID 966);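 also: plate controls were DMSO only for no effect and tetraoctylammonium bromide control for full effect; nearly all actives have a fitted effect of over 65% in size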
Outline: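 Cells seeded 2500/well, rested 5 hr at 37 C, dosed across a concentration series, incubated 24 hr at 37 C, then CellTiter-Glo added for 30 min at room temperature and luminescence read. Hill fitting gave AC50.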

Sequence of Cytochrome P450 3A4 (Homo sapiens) (P08684 whole entry, looked up): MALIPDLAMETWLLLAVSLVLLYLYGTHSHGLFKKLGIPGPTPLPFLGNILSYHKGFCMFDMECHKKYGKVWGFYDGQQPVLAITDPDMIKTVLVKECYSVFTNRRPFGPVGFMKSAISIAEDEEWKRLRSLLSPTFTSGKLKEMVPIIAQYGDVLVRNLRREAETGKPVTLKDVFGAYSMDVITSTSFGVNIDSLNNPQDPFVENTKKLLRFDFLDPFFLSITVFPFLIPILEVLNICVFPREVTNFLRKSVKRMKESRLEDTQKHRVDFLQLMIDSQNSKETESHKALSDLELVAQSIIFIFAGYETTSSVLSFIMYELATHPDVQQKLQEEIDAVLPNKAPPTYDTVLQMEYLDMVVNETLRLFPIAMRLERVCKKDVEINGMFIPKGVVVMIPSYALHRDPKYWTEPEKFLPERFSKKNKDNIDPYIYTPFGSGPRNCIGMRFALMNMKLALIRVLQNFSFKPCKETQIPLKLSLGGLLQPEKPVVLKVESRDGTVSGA

N#Cc1ccccc1
inactive: caspase-3 activation [1] -0.669% | outcome [2] | caspase-3 activation [3] 0.346% | caspase-3 activation [4] 1.36% | outcome [5] | outcome [6] | Potency [7] | Potency [8] | Potency [9] | outcome [10] | outcome [11] | outcome [12] | outcome [13] | outcome [14] | Potency [15] | Potency [16] | Potency [17] | Potency [18] | Potency [19] | Potency [20]

O=C(O)c1ccc(Cl)c(Cl)c1
inactive: caspase-3 activation [1] -0.246% | outcome [2] | caspase-3 activation [3] -0.517% | caspase-3 activation [4] 0.484% | outcome [5] | outcome [6] | Potency [7] | Potency [8] | Potency [9] | outcome [10] | outcome [11] | outcome [12] | outcome [13] | outcome [14] | Potency [15] | Potency [16] | Potency [17] | Potency [18] | Potency [19]

CSCCC=O
inactive: caspase-3 activation [1] 0.0965% | outcome [2] | caspase-3 activation [3] -0.467% | caspase-3 activation [4] -2.79% | outcome [5] | outcome [6] | Potency [7] | Potency [8] | Potency [9] | outcome [10] | outcome [11] | outcome [12] | outcome [13] | outcome [14] | Potency [15] | Potency [16] | Potency [17] | Potency [18] | Potency [19]

CCOc1ccc(NC(C)=O)cc1N
inactive: caspase-3 activation [1] 0.11% | outcome [2] | caspase-3 activation [3] 0.579% | caspase-3 activation [4] -1.58% | outcome [5] | outcome [6] | Potency [7] | Potency [8] | Potency [9] | outcome [10] | outcome [11] | outcome [12] | outcome [13] | outcome [14] | Potency [15] | Potency [16] | Potency [17] | Potency [18] | Potency [19] | Potency [20]

Cc1cccc([N+](=O)[O-])c1C(=O)O
inactive: caspase-3 activation [1] -0.481% | outcome [2] | caspase-3 activation [3] 1.44% | caspase-3 activation [4] 2.11% | outcome [5] | outcome [6] | Potency [7] | Potency [8] | Potency [9] | outcome [10] | outcome [11] | outcome [12] | outcome [13] | outcome [14] | Potency [15] | Potency [16] | Potency [17] | Potency [18] | Potency [19] | Potency [20]

O=[N+]([O-])c1cc(C(F)(F)F)ccc1Cl
inactive: caspase-3 activation [1] -0.64% | outcome [2] | caspase-3 activation [3] 0.0893% | caspase-3 activation [4] -0.647% | outcome [5] | outcome [6] | Potency [7] | Potency [8] | Potency [9] | outcome [10] | outcome [11] | outcome [12] | outcome [13] | outcome [14] | Potency [15] | Potency [16] | Potency [17] | Potency [18] | Potency [19]

Cc1cccc(C)c1O
inactive: caspase-3 activation [1] -0.0557% | outcome [2] | caspase-3 activation [3] -0.375% | caspase-3 activation [4] -3.44% | outcome [5] | outcome [6] | Potency [7] | Potency [8] | Potency [9] | outcome [10] | outcome [11] | outcome [12] | outcome [13] | outcome [14] | Potency [15] | Potency [16] | Potency [17] | Potency [18] | Potency [19] | Potency [20]

CC(CCl)OC(C)CCl (stereo not given)
inactive: caspase-3 activation [1] -0.591% | outcome [2] | caspase-3 activation [3] 0.133% | caspase-3 activation [4] 1.69% | outcome [5] | outcome [6] | Potency [7] | Potency [8] | Potency [9] | outcome [10] | outcome [11] | outcome [12] | outcome [13] | outcome [14] | Potency [15] | Potency [16] | Potency [17] | Potency [18] | Potency [19]

CCCC=O
inactive: caspase-3 activation [1] -0.494% | outcome [2] | caspase-3 activation [3] -1.37% | caspase-3 activation [4] -2.73% | outcome [5] | outcome [6] | Potency [7] | Potency [8] | Potency [9] | outcome [10] | outcome [11] | outcome [12] | outcome [13] | outcome [14] | Potency [15] | Potency [16] | Potency [17] | Potency [18] | Potency [19] | Potency [20]

CCCCCCO
inactive: caspase-3 activation [1] 0.267% | outcome [2] | caspase-3 activation [3] 0.291% | caspase-3 activation [4] 0.42% | outcome [5] | outcome [6] | Potency [7] | Potency [8] | Potency [9] | outcome [10] | outcome [11] | outcome [12] | outcome [13] | outcome [14] | Potency [15] | Potency [16] | Potency [17] | Potency [18] | Potency [19]

Cc1ccco1
inactive: caspase-3 activation [1] 0.332% | outcome [2] | caspase-3 activation [3] 1.57% | caspase-3 activation [4] -0.963% | outcome [5] | outcome [6] | Potency [7] | Potency [8] | Potency [9] | outcome [10] | outcome [11] | outcome [12] | outcome [13] | outcome [14] | Potency [15] | Potency [16] | Potency [17] | Potency [18] | Potency [19] | Potency [20]

ON=C1CCCCC1
inactive: caspase-3 activation [1] 0.894% | outcome [2] | caspase-3 activation [3] 1.35% | caspase-3 activation [4] 2.27% | outcome [5] | outcome [6] | Potency [7] | Potency [8] | Potency [9] | outcome [10] | outcome [11] | outcome [12] | outcome [13] | outcome [14] | Potency [15] | Potency [16] | Potency [17] | Potency [18] | Potency [19] | Potency [20]

CC(C)Nc1ccccc1
inactive: caspase-3 activation [1] 1.26% | outcome [2] | caspase-3 activation [3] 0.457% | caspase-3 activation [4] 2.55% | outcome [5] | outcome [6] | Potency [7] | Potency [8] | Potency [9] | outcome [10] | outcome [11] | outcome [12] | outcome [13] | outcome [14] | Potency [15] | Potency [16] | Potency [17] | Potency [18] | Potency [19] | Potency [20]

CC(=O)C1(C)CC2=C(CCCC2(C)C)CC1C (stereo not given)
inactive: caspase-3 activation [1] 1.57% | outcome [2] | caspase-3 activation [3] 1.88% | caspase-3 activation [4] 2.01% | outcome [5] | outcome [6] | Potency [7] | Potency [8] | Potency [9] | outcome [10] | outcome [11] | outcome [12] | outcome [13] | outcome [14] | Potency [15] | Potency [16] | Potency [17] | Potency [18] | Potency [19] | Potency [20]
